Calls of active or inactive are those of the source. Calls come from the whole dose curve; as a rule, active = well fitted curve in the direction sought with a large enough effect; inconclusive = small, poorly fitted or top-dose-only effect, or another doubt; inactive = no such curve, though single readings can be large or run the other way.

The target of this experiment is Alpha-galactosidase (Coffea arabica) (UniProt Q42656). Put plainly: Counterscreen for Glucocerebrosidase Inhibitors: qHTS Assay for Coffee Bean alpha-Galactosidase at pH 4.5 (AID 957).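 Note: plate controls were enzyme alone for no effect and no enzyme for full effect.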 As to conditions: purified coffee bean alpha-galactosidase, fluorogenic substrate; series mostly up to 76.9 µM; activity change, negative = inhibition: at the top concentration. In outline: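 Enzyme is added first (2 nM final), then compounds titrated from 0.7 nM to 77 uM, then 80 uM 4-methylumbelliferyl alpha-D-galactopyranoside; after 20 min at room temperature a pH 10 NaOH/glycine stop precedes fluorescence reading at 365/440 nm.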
Alpha-galactosidase (Coffea arabica), sequence (Q42656 whole entry, looked up): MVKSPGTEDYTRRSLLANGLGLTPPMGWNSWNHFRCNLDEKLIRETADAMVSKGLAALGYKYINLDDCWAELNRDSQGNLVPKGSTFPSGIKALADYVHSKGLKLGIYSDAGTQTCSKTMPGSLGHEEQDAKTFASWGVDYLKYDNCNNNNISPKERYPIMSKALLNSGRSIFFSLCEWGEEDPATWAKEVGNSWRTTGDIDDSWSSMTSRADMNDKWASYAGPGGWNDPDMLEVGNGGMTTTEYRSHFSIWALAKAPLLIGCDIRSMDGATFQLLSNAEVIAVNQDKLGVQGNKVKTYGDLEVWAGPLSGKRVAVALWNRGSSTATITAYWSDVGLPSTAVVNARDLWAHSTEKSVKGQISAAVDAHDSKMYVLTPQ
(The purpose of a counterscreen is to sort out artefacts and off-target activity.)
For the compound `CNCCCC12CCC(c3ccccc31)c1ccccc12`, the “activity change, negative = inhibition” value was -5.49% (inactive).
As to `CN=C(NC#N)NCCSCc1nc[nH]c1C`, the “activity change, negative = inhibition” value is -0.373% (inactive).
Turning to `Cc1cnc(NC(=O)C2=C(O)c3ccccc3S(=O)(=O)N2C)s1`, the “activity change, negative = inhibition” value was -2.79% (inactive).
Regarding `CNCCC=C1c2ccccc2CCc2ccccc21`, the “activity change, negative = inhibition” value was 0.763% (inactive).
Same read-out and setting: for `COc1ccc2[nH]cc(CCNC(C)=O)c2c1` the value was -0.282% (inactive); for `COc1cc(NS(C)(=O)=O)ccc1Nc1c2ccccc2nc2ccccc12`, 7.92% (inactive); for `CC(C)NNC(=O)c1ccncc1`, 2.22% (inactive).
Consider `NCCCNCCSP(=O)(O)O`, for which the “activity change, negative = inhibition” value is 1.99% (inactive).
The same measure, in the same setting: for `NC1CCN(c2cccc(Cl)n2)CC1` the value was -1.52% (inactive); for `CC(C)(C)NC[C@H](O)COc1nsnc1N1CCOCC1`, 2.13% (inactive).
Regarding `Cn1c(=O)c2[nH]cnc2n(C)c1=O`, the “activity change, negative = inhibition” value is -5.16% (inactive).
On the same count and under the same terms, for `CC(C)Cc1ccc(C(C)C(=O)O)cc1` (centres undefined) the value was -4.89% (inactive).
Regarding `C[N+](C)(C)CCCCCC[N+](C)(C)C`, the call was inactive.
On to `CN1CCN(CC(=O)N2c3ccccc3C(=O)Nc3cccnc32)CC1`, for which the “activity change, negative = inhibition” value is -2.17% (inactive).
On the same count and under the same terms, under `C[N+](C)(C)CCOC(N)=O` stands -2.02% (inactive); under `CN1[C@@H]2CC[C@H]1CC(OC(c1ccccc1)c1ccccc1)C2` (some centres undefined), -4.01% (inactive); under `CC[N+](CC)(CC)CCOc1cccc(OCC[N+](CC)(CC)CC)c1OCC[N+](CC)(CC)CC`, 0.296% (inactive).
Consider `NCCCCCC(=O)O`, for which the “activity change, negative = inhibition” value is -2.51% (inactive).
On to `CCN1CCC[C@H]1CNC(=O)c1cc(S(N)(=O)=O)ccc1OC`, for which the “activity change, negative = inhibition” value was 3.26% (inactive).
The same measure, in the same setting: under `CN(C)CCOC(=O)COc1ccc(Cl)cc1` stands 0.0504% (inactive).
As to `CC(=O)c1ccc(S(=O)(=O)NC(=O)NC2CCCCC2)cc1`, the “activity change, negative = inhibition” value is -2.12% (inactive).
Same read-out and setting: under `C1COC(NC(C2CC2)C2CC2)=N1` stands -1.54% (inactive).
On the same count and under the same terms, under `FC(F)(F)c1ccccc1-n1ccnc1` stands 0.208% (inactive); under `CN(C)C(=O)Oc1ccc[n+](C)c1`, 2.94% (inactive); under `CC(C)C(=O)c1c(C(C)C)nn2ccccc12`, 4.2% (inactive).
As for `NCCS(=O)(=O)O`, the “activity change, negative = inhibition” value is -1.35% (inactive).
On the same count and under the same terms, for `COc1ccc2cc([C@H](C)C(=O)O)ccc2c1` the value was -4.89% (inactive); for `NC(=O)c1cnccn1`, -1.88% (inactive); for `CC(=O)O[C@H]1C(=O)[C@@]2(C)[C@H]([C@H](OC(=O)c3ccccc3)[C@]3(O)C[C@H](OC(=O)[C@H](O)[C@@H](NC(=O)c4ccccc4)c4ccccc4)C(C)=C1C3(C)C)[C@]1(OC(C)=O)CO[C@@H]1C[C@@H]2O`, -11.5% (inactive).

The values above are taken from PubChem BioAssay (NCATS).
